Reference: PubChem BioAssay AID652054 (National Center for Advancing Translational Sciences (NCATS), 2013)
Several values for one entry are separate records, joined by “and”; a condition that tells them apart may be missing. Equal values may be shown once. The campaign covered roughly 360,000 compounds. About 9,100 (2.5%) were called active. Not shown: some 4% with an inconclusive outcome. The sample holds actives, similar compounds and a random draw of the others, so the mix is not that of the screen. Unmarked numbers belong to inactive results. No stated cut-off is given here; in the data, active means max response below about -50%; inconclusive means no clear call, values can overlap the other calls; inactive means above that.

The molecules below were run against D(3) dopamine receptor (Homo sapiens) (UniProt P35462) (assay: qHTS of D3 Dopamine Receptor Antagonist: qHTS). Conditions: D3R cells, DiscoveRx beta-arrestin luminescence, antagonist mode; hits give low values.
Summary of the method: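 Cells plated overnight at 1500 cells/well, then exposed to library compounds with dopamine controls for 90 minutes at 37 degrees C. DiscoveRx reagent added for 30–60 minutes at room temperature; luminescence read, quantitative HTS format.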
On the % scale 0 is the no-effect control and ±100 the full control effect.

D(3) dopamine receptor (Homo sapiens), sequence (P35462 whole entry, looked up): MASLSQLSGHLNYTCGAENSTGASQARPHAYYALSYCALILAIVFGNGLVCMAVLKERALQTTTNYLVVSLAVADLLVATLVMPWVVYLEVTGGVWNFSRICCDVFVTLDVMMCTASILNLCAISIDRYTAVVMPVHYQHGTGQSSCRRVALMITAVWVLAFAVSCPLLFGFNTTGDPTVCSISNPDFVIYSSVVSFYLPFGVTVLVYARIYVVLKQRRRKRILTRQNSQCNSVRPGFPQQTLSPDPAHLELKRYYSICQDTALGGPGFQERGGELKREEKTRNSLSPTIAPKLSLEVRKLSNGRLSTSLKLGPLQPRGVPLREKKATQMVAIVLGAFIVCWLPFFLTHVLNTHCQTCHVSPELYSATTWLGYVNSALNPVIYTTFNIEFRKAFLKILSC

| Structure (SMILES) | max response, negative = inhibition |
| --- | --- |
| Cc1ccc(C(=O)N2CCN(S(=O)(=O)N3CCOCC3)CC2)cc1 | -16.1% |
| COc1cccc(NC(=O)C2(C)CCN2C(=O)CCC2CCCC2)c1 (centres undefined) | 1.34% |
| COC(=O)[C@H]1[C@H]2C[C@H]3c4[nH]c5ccccc5c4CCN3C[C@@H]2CC[C@@H]1O | -113% (active) and -60.5% (active) |
| OCCC1CN(Cc2ccc(Oc3ncccn3)cc2)CCN1CCc1ccccc1 (centres undefined) | -10.3% |
| Cc1nnc(NC(=O)CCCOc2ccccc2)s1 | 14.4% |
| Cc1ccc(C(=O)NC(C)C(c2cccs2)N2CCOCC2)cc1C (centres undefined) | -24.7% |
| C#Cc1cc(N2CCN(C(=O)c3ccoc3)CC2)n2nc(-c3cccc(Cl)c3)cc2n1 | 44.3% |
| CCOc1cc(/C=N/NC(=O)c2ccncc2)cc(Br)c1O | 2.27% |
| CN(C)C(CNC(=O)Cc1ccc([N+](=O)[O-])cc1)c1ccccc1 (centres undefined) | -19% |
| CCCCC/C=C/C1=CC(=O)C[C@H](c2ccc(Cl)cc2)C1 | 8.93% |
| COCC(=O)N(C)C[C@H]1Oc2cc(Br)ccc2S(=O)(=O)N([C@H](C)CO)C[C@H]1C | 15.2% |
| Nc1ncnc2c1ncn2[C@@H]1O[C@H](C(=O)NCC(F)(F)F)[C@@H](O)[C@H]1O | 14.5% |
| Cc1ccc(C(NC(=O)C2CCN(CCOc3ccc(Cl)cc3Cl)CC2)c2ccccn2)cc1 (centres undefined) | -3.28% |
| COc1ccc(CN2CN(C(C)C)CSC2=S)cc1 | -12.9% |
| O=Cc1cn(CCOc2ccc(F)cc2)c2ccccc12 | 25% |
| CC(=NNC(=S)N1CCCCCC1)c1ccccn1 | 18.7% |
| COc1cccc(-c2cc3nc(NCCOc4ccccc4Cl)n(C)c(=O)c3s2)c1 | 18.3% |
| Cc1cc(C=O)c(C)n1-c1ccc(NC2CCCCC2)c([N+](=O)[O-])c1 | -55.1% (active) |
| CCOC(=O)c1sc(NC(=O)c2cc(S(=O)(=O)N3CCOCC3)ccc2C)nc1C | -55.1% (active) |
| Oc1c(CN2CCN(c3ccc(F)cc3)CC2)cc(Cl)c2cccnc12 | -59.7% (active) |
| Cc1ccc2c(c1)C1CN(C)CCC1N2C(=S)Nc1ccc(OC(F)F)cc1 (centres undefined) | -6.37% |
| O=C(COC(=O)c1ccc(S(=O)(=O)N2CCCCCC2)cc1)Nc1ccccc1C(F)(F)F | -1.68% |
| CC1(C(=O)NS(=O)(=O)c2ccccc2)CCN1C(=O)Cc1ccc(-c2ccccc2)cc1 (centres undefined) | -7.77% |
| O=C(NCCc1ccccc1)/C(=C\c1ccc([N+](=O)[O-])cc1)NC(=O)c1ccccc1 | 9% |
